Among the data in PubChem BioAssay (EPA / NIEHS) are outcome and AC50 values, retold here.

Where “and” joins values, the source holds several entries; their conditions need not be identical. Identical values can stand only once. Calls of active or inactive are those of the source. The calls were made as follows: active = hit-call score of the fitted dose curve at least 0.9, where 1 is the maximum; inactive = score below 0.9.

Read-out in test [1]: Macrophage colony-stimulating factor (MCSF), CSF1 (gene 1435)
The experiment in a line: BSK_hDFCGF_MCSF: BioMAP Diversity Plus: hDFCGF Assay for Macrophage colony-stimulating factor (MCSF) Biomarker Activity (AID 2283060). Particulars: primary human foreskin fibroblasts; actives raise or lower the signal. In short, it runs like this:
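Human foreskin primary fibroblasts were treated with test chemical for 24 h, and M-CSF was then measured by ELISA. Data were fitted bidirectionally against DMSO as the negative control and activity baseline.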

A short description of test [2]: BSK_hDFCGF_SRB: Viability Assessment in the BioMAP Diversity Plus: hDFCGF Assay (AID 2283061).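 Also: cells exposed to compound for 24 h before the read.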 Particulars: primary human foreskin fibroblasts. Summed up: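 Human foreskin primary fibroblasts were treated with compound and assessed 24 h after dosing. Total protein was measured by sulforhodamine B staining (0.1% SRB after 10% TCA fixation, 560 nm read) as a cytotoxicity marker, with bidirectional fitting against DMSO baseline.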

Read-out in test [3]: TIMP metallopeptidase inhibitor 1 (TIMP1), TIMP1 (gene 7076)
The experiment in a line: BSK_hDFCGF_TIMP1: BioMAP Diversity Plus: hDFCGF Assay for TIMP metallopeptidase inhibitor 1 (TIMP1) Biomarker Activity (AID 2283062). The settings on record: primary human foreskin fibroblasts; actives raise or lower the signal. Summed up: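 Primary human foreskin fibroblasts in the hDFCGF system were dosed with compound for 24 h, then TIMP-1 was measured by ELISA. Activity was fitted bidirectionally relative to DMSO control; parallel SRB staining assessed cytotoxicity.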

Read-out in test [4]: Monokine induced gamma interferon (MIG), CXCL9 (gene 4283)
The experiment in a line: BSK_hDFCGF_MIG: BioMAP Diversity Plus: hDFCGF Assay for Monokine induced gamma interferon (MIG) Biomarker Activity (AID 2283063). The settings on record: primary human foreskin fibroblasts; actives raise or lower the signal. In short, it runs like this:
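ELISA read-out of MIG from primary human dermal fibroblasts 24 h post-dosing. Gain or loss of signal fitted bidirectionally, DMSO as baseline.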

Read-out in test [5]: Matrix Metallopeptidase 1 (MMP1), MMP1 (gene 4312)
The test can be described thus: BSK_hDFCGF_MMP1: BioMAP Diversity Plus: hDFCGF Assay for Matrix Metallopeptidase 1 (MMP1) Biomarker Activity (AID 2283064). Particulars: primary human foreskin fibroblasts; actives raise or lower the signal. In short, it runs like this: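 hDFCGF primary fibroblasts (human foreskin); chemical added; 24 h; MMP1 by ELISA; bidirectional fit vs DMSO.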

Read-out in test [6]: Vascular cell adhesion molecule 1 (VCAM1), VCAM1 (gene 7412)
The test can be described thus: BSK_hDFCGF_VCAM1: BioMAP Diversity Plus: hDFCGF Assay for Vascular cell adhesion molecule 1 (VCAM1) Biomarker Activity (AID 2283065).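 As to AC50: VCAM-1 protein level quantified by ELISA after 24 h chemical exposure.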 The settings on record: primary human foreskin fibroblasts; actives raise or lower the signal. In short, it runs like this:
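Primary human foreskin fibroblasts (hDFCGF system) were dosed with chemical and VCAM-1 was measured by ELISA 24 h later. Bidirectional curve fitting used DMSO as negative control and activity baseline.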

Read-out in test [7]: Plasminogen activator inhibitor-1 (PAI1), SERPINE1 (gene 5054)
The experiment in a line: BSK_hDFCGF_PAI1: BioMAP Diversity Plus: hDFCGF Assay for Plasminogen activator inhibitor-1 (PAI1) Biomarker Activity (AID 2283066). The settings on record: primary human foreskin fibroblasts; actives raise or lower the signal. In short, it runs like this:
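Human foreskin fibroblast primary cells, 24 h chemical exposure; PAI-1 measured by ELISA. Bidirectional fitting relative to DMSO; parallel cultures stained with SRB for total protein to flag overt cytotoxicity.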

Read-out in test [8]: Intercellular Adhesion Molecule 1 (ICAM1), ICAM1 (gene 3383)
The test can be described thus: BSK_KF3CT_ICAM1: BioMAP Diversity Plus: KF3CT Assay for Intercellular Adhesion Molecule 1 (ICAM1) Biomarker Activity (AID 2283067). Particulars: primary human keratinocytes with fibroblasts; actives raise or lower the signal. In short, it runs like this:
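Human keratinocyte plus foreskin fibroblast primary co-culture was exposed to chemical for 24 h. ICAM-1 was then quantified by ELISA, and the data were fit bidirectionally against DMSO as the negative control and baseline.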

Read-out in test [9]: Interferon-gamma inducible Protein 10 (IP10), CXCL10 (gene 3627)
The test can be described thus: BSK_KF3CT_IP10: BioMAP Diversity Plus: KF3CT Assay for Interferon-gamma inducible Protein 10 (IP10) Biomarker Activity (AID 2283068). Particulars: primary human keratinocytes with fibroblasts; actives raise or lower the signal. In short, it runs like this:
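KF3CT co-culture (keratinocytes + foreskin fibroblasts), 24 h compound, IP-10 by ELISA; bidirectional fit vs DMSO baseline.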

Test [10] in a line: BSK_KF3CT_SRB: Viability Assessment in the BioMAP Diversity Plus: KF3CT Assay (AID 2283069).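 Also: fitted for both signal gain and loss against DMSO baseline.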 Particulars: primary human keratinocytes with fibroblasts. Summed up:
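Keratinocytes co-cultured with foreskin fibroblasts (human primary); chemical added, 24 h; fix 10% TCA, stain 0.1% SRB, A560. Bidirectional fit vs DMSO.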

By AC50 is commonly meant the concentration at which the activity in the assay is half-maximal.

`Nc1cc2c3c(c1)C(c1ccccc1)=N[C@@H](NC(=O)c1cccnc1)C(=O)N3CC2`: the result in [1], in [2], in [3], in [4], in test [5] and in test [6] was inactive. Also, the result in test [8], in test [9] and in test [10] was inactive. In test [7], the AC50 was 0.523 µM (active).

As to `CCC(C)(C)c1ccc(O)cc1`, the outcome in test [1], in test [2], in test [3], in test [4], in [5] and in test [6] was inactive. For the same compound, the result in test [7], in test [8], in test [9] and in [10] was inactive.

On to `O=P(Oc1ccccc1)(Oc1ccccc1)Oc1ccccc1`, for which the results for the AC50 in test [1] and in test [7] were 10.9 µM (active) and 20 µM (active), respectively. For the same compound, the result in test [2], in [3], in [4], in test [5], in test [6] and in test [8] was inactive. The outcome in [9] and in test [10] was inactive.

As for `ClC(Cl)c1ccccc1`, the outcome in [1], in test [2], in test [3], in test [4], in test [5] and in test [6] was inactive. The result in [7] and in test [9] was inactive.

Regarding `CSC(C)(C)C=NO`, the result in test [1], in test [2], in test [3], in [4], in test [5] and in test [6] was inactive. The result in [7] and in [9] was inactive.

Take `CC(Cl)CN(C)C` (stereo not drawn): the result in test [1], in test [2], in test [3], in test [4], in test [5] and in test [6] was inactive. For the same compound, the result in test [7], in test [8], in [9] and in [10] was inactive.

In the case of `CCNc1nc(Cl)nc(NC(C)(C)C)n1`, the result in test [1], in [2], in test [3], in test [4], in test [5] and in test [6] was inactive. Further, the result in test [7], in test [8], in test [9] and in test [10] was inactive.

Turning to `OCC(F)(F)OC(F)(F)C(F)(F)OC(F)(F)CO`, the outcome in test [1], in test [2], in test [3], in test [4], in test [5] and in [6] was inactive. Besides, the result in test [7], in [8], in [9] and in test [10] was inactive.

For `NC(=O)C(F)(F)C(F)(F)F`, the outcome in test [1], in test [2], in test [3], in test [4], in test [5] and in [6] was inactive. Further, the result in [7] and in [9] was inactive.

On to `COC(=O)C(F)(F)C(F)(F)OC(F)(C(F)(F)F)C(F)(F)OC(F)=C(F)F` (stereo not drawn), for which the outcome in [1], in test [2], in test [3], in [4], in test [5] and in test [7] was inactive. The outcome in [9] was inactive. Moreover, in test [6], the concentration at half-maximal activity (AC50) is 2.13 µM (active) and 2.85 µM (active).

As to `O=C(O)C(F)(OC(F)(F)C(F)(F)C(F)(F)F)C(F)(F)F` (stereo not drawn), the outcome in [1], in test [2], in [3], in test [4], in [5] and in test [6] was inactive. Further, the result in [7] and in test [9] was inactive.

On to `CCCCOCCOP(=O)(OCCOCCCC)OCCOCCCC`, for which the result in test [1], in test [2], in test [3], in test [4], in test [5] and in test [6] was inactive. In addition, the outcome in test [7], in [8], in test [9] and in test [10] was inactive.

For the compound `CC(Cc1ccc(OCC(=O)O)cc1)NCC(O)c1csc(C(F)(F)F)n1` (stereo not drawn), the outcome in test [1], in test [2], in test [3], in test [4], in test [5] and in test [6] was inactive. The outcome in test [7], in [8], in test [9] and in test [10] was inactive.

For the compound `CCOP(=S)(OCC)SCS(=O)(=O)CC`, the result in test [1], in [2], in test [3], in [4], in test [5] and in test [6] was inactive. Also, the result in test [7] and in [9] was inactive.

For the compound `COP(=O)(O)OC`, the result in test [1], in [2], in test [3], in [4], in test [5] and in test [6] was inactive. In addition, the result in [7] and in test [9] was inactive.

As to `CCCCCCCc1ccc(O)cc1`, the AC50 in test [1] was 20 µM (active); in [2], 30 µM (active); in test [3] it was 32.5 µM (active); in [4], 28.5 µM (active); in test [5], 33.6 µM (active); in [6] it was 20.7 µM (active). Also, the figures for the concentration at half-maximal activity (AC50) in test [7], in test [9] and in [10] were 30.3 µM (active), 29 µM (active) and 30.7 µM (active), respectively.

Regarding `Cc1ccc([N+](=O)[O-])cc1C`, the result in test [1], in test [2], in test [3], in test [4], in [5] and in [6] was inactive. Moreover, the result in [7] and in test [9] was inactive.

For the compound `Cc1ccc(N)cc1N`, the outcome in test [1], in test [2], in [3], in test [4], in [5] and in test [6] was inactive. Also, the result in test [7], in [9] and in test [10] was inactive.

Consider `CC(O)C(F)(F)C(F)(F)F` (stereo not drawn), for which the result in [1], in [2], in test [3], in test [4], in test [5] and in test [6] was inactive. Besides, the result in test [7] and in [9] was inactive.

For `CCC1(c2ccccc2)C(=O)N=C(O)NC1=O` (stereo not drawn), the outcome in test [1], in test [2], in [3], in [4], in [5] and in test [6] was inactive. The outcome in [7], in [9] and in [10] was inactive.

Turning to `FC(F)(F)C(F)(C(F)(F)F)C(F)(F)C(F)(F)CC1CO1` (stereo not drawn), the outcome in test [1], in test [2], in test [3], in test [4], in test [5] and in [6] was inactive. Besides, the outcome in test [7], in test [9] and in test [10] was inactive.
